Data from PubChem BioAssay (NCI).
“And” between values parts separate entries of the source, which are not always exact repeats. Equal values may be shown once. The panel holds about 83,000 compounds, 20% with a hit somewhere; the sample as a whole holds those more often.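 Compound tested at a single concentration for 48 hours in 96-well plates; a percent growth value below 10 was scored as active.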 The source made the active and inactive calls.

What follows are compounds tested on OVCAR-5 ovarian (assay: NCI-60 one-dose screen, 48 h (100 = growth as untreated, 0 = no growth, -100 = all killed)). Details: 0.005 µM.
Experimental: Growth inhibition of the OVCAR-5 human tumor cell line is measured as a screen for anti-cancer activity. Cells are grown in 96 well plates and exposed to the test compound for 48 hours. Compounds are tested at a single concentration, which is 10^-5 M for most compounds. The reported endpoint is percent growth (GI% or GIPRCNT), where numbers from 0 - 100% represent growth inhibition, and numbers from -100% - 0 represent cell death. For example, a value of 40 represents 60% growth inhibition. A value of 0 means no net growth occurred over the course of the experiment. A value of -40 indicates 40% of cells at the beginning of the experiment died by the end of the experiment. A value of -100 means all cells are dead at the end of the experiment.
NCI-60 Human Tumor Cell Lines Screen was performed using the standard one-dose NCI protocol, which is described in more detail at https://dtp.cancer.gov/discovery_development/nci-60/default.htm.
Compounds with GIPRCNT values below 10 were considered active. Activity score was based on GIPRCNT using the following formula: […]
Score is 0 for GIPRCNT values of 100 or above, 50 for GIPRCNT values of 0, and 100 for GIPRCNT values of -100.

| Structure (SMILES) | growth |
| --- | --- |
| CN(C)CCNc1ncc(F)c(-c2cnc3cc(-c4cnn(C)c4)ccn23)n1 | 99.7% (inactive) |

Same assay, conditions: 10 µM unless noted

| Structure (SMILES) | growth |
| --- | --- |
| OCc1cc(CN2CCCCC2)c(O)c2ncccc12 | 59.1% (inactive) |
| COc1cc(-c2nc(SCCC(C)C)nc(Nc3ccc(F)cc3)c2C#N)cc(OC)c1OC | 95% (inactive) |
| CN(C)CCCn1c2c(c3ccc(N4CCNCC4)cc3c1=O)C(=O)c1ccccc1-2 | 16.5% (inactive) |
| O=C1OCC2=C1C(c1cccc([N+](=O)[O-])c1)c1cc3c(cc1N2CCO)CCC3 (stereo not given) | 43.5% (inactive) |
| CC1(C)C(N)=Nc2cc(OCCCCN3Cc4ccccc4C3)c(OCC3CC3)cc21 | 80.3% (inactive) |
| COc1cc(/C=C2\C(=O)N(CCCCn3c4ccccc4c(=O)c4ccccc43)c3ccccc32)cc(OC)c1O | 91% (inactive) |
| CC1(C)C(N)=Nc2cc(OCCCN3Cc4ccc(OCCc5cn(CC(=O)N6CCC(CCN7CCCC7)CC6)nn5)cc4C3)c(OCC3CC3)cc21 | 95% (inactive) |
| Nc1ncc(-c2ccc3ncnc(N4CCc5ccc(Cl)cc54)c3c2)cc1C(F)(F)F | 12.2% (inactive) |
| COC1/C=C/OC2(C)Oc3c(C)c(O)c4c(O)c(c(C=NOC(c5ccccc5)c5ccccc5)c(O)c4c3C2=O)NC(=O)/C(C)=C/C=C/C(C)C(O)C(C)C(O)C(C)C(OC(C)=O)C1C (stereo not given) | 38.1% (inactive) |
| Cc1cc(N2CCN(CC(=O)Nc3ccc4c(ccn4Cc4ccccc4)c3)CC2)nc(N2CCCCCC2)n1 | 75.6% (inactive) |
| Cc1ccc2c(c1)C(C)Cc1c(ncnc1-n1cnc3cc(C)ccc31)N2C (stereo not given) | 79% (inactive) |
| C#CCn1cnc2cnc(Nc3cccc(NC(=O)CCl)c3)nc21 | 14.8% [6.25 µM] (inactive) |
| Clc1ccc2c(NCCN3CCN(c4ccnc(N5CCCC5)n4)CC3)ccnc2c1 | 68.8% (inactive) |
| CCCCCCCCCCCCCCCC[N+](C)(C)CCN(Cc1ccc(OC)cc1)c1ncccn1 | -37% (active) and 67.2% (inactive) |
| COc1ccc(C(=O)N/N=C/c2ccc(O)cc2O)cc1Nc1ccnc(C(F)(F)F)c1 | 46.3% (inactive) |
| Nc1ccc(-c2ccc(N)c(Br)c2)cc1Br | 63% (inactive) |
| CCN(CC)CCOc1ccc(/C(=C(\Cl)c2ccccc2)c2ccccc2)cc1 | 47.5% (inactive) and 72.4% (inactive) |
| CCNC(=O)Nc1ncccc1OCc1ccc(F)cc1 | 92.4% (inactive) |
| Cc1n(Cc2ccc3ccccc3c2)c(Cl)c(Cl)[n+]1Cc1ccc2ccccc2c1 | 51.1% (inactive) |

| Structure (SMILES) | growth |
| --- | --- |
| COc1ccc(N2CCN(S(=O)(=O)c3oc(-c4ccccc4)nc3C#N)CC2)cc1 | 95.2% (inactive) |
| COc1ccc(-c2cc(-c3cc(OC)c(OC)c(OC)c3)c(C#N)c(=O)n2CCCCC(=O)O)cc1 | 105% (inactive) |
| CC(=NCc1ccccc1)c1ccc(O)cc1O | 104% (inactive) |
| COc1ccccc1/C=C/C(=O)/C=C/c1ccccc1OC | -15.7% (active) and -6.94% (active) |
| c1cc(NCCCCN2CCOCC2)c2ccc3c(ccc4c(NCCN5CCOCC5)ccnc43)c2n1 | 111% (inactive) |
| CN(Cc1ccccc1)c1nc(Cl)c(C2CC(c3ccc4c(c3)OCO4)=NN2c2cc(Cl)cc(Cl)c2)s1 (stereo not given) | 106% (inactive) |
| O=C(Nc1ncc(Cc2cccc(C(F)(F)F)c2)s1)c1ccc2c(c1)OCCO2 | 37.1% (inactive) |
| Cc1oc2c(Cc3ccc(NC(=O)c4ccc(Cl)cc4)cc3)ncnc2c1C(=O)NO | 103% (inactive) |
| CC[C@@H]1NC(=O)[C@H]([C@H](O)[C@H](C)C/C=C/c2ccc(CN3C(=O)C(C)=C(C)C3=O)cc2)N(C)C(=O)[C@H](C(C)C)N(C)C(=O)[C@H](CC(C)C)N(C)C(=O)[C@H](CC(C)C)N(C)C(=O)[C@@H](C)NC(=O)[C@H](C)NC(=O)[C@H](CC(C)C)N(C)C(=O)[C@H](C(C)C)NC(=O)[C@H](CC(C)C)N(C)C(=O)CN(C)C1=O | 75.9% (inactive) |
| COCCOc1cc2ncnc(N3CCN(S(=O)(=O)c4ccccc4Cl)CC3)c2cc1OCCOC | 102% (inactive) |
| Cn1cc(-c2csc(-c3cn(CCOC(N)=O)c4ccccc34)n2)c2cccnc21 | 104% (inactive) |
| COc1cc2c(cc1OCCCOC1=C=C=C(c3ccc4c(c3)c3cc(-c5ccc(OCCCOc6cc7c(cc6OC)C(=O)N6CCC[C@H]6C=N7)cc5)ccc3n4S(=O)(=O)c3ccc(C)cc3)C=C1)N=C[C@@H]1CCCN1C2=O | 113% (inactive) |
| COc1ccc(-c2[nH]c3ccccc3c2-c2ccc(OC)cc2)cc1 | 62.6% (inactive) |
| COc1cc(/C=C2/C=C(c3ccc(C(C)(C)C)cc3)N(CCc3ccc(S(N)(=O)=O)cc3)C2=O)cc(OC)c1OC | 91.4% (inactive) |
| [2H]C([2H])([2H])Oc1cccc(/C=C/C(=O)/C=C(/C=C/c2cccc(OC([2H])([2H])[2H])c2OC([2H])([2H])[2H])OB(F)F)c1OC([2H])([2H])[2H] | 106% (inactive) |
| CCOC(=O)c1c(-c2ccc(C)cc2)c(C#N)c(=O)n(-c2cccc(C(F)(F)F)c2)c1N | 93% (inactive) |
| BrC1=C(Br)C(Br)(Br)C(Br)=C1Br | 97.2% (inactive) |
| O=S(=O)(Nc1cc(Sc2cccc3cccnc23)c(O)c2ccccc12)c1ccc(F)cc1 | 38.9% (inactive) |
| O=S(=O)(O)c1ccc(N=Nc2ccc(N=Nc3cccc4ccccc34)c(S(=O)(=O)O)c2)cc1 | 103% (inactive) |

Same assay, conditions: 30 µM

| Structure (SMILES) | growth |
| --- | --- |
| CN(C)CCNc1ncc(F)c(-c2cnc3cc(-c4cnn(C)c4)ccn23)n1 | 64.5% (inactive) |
